Experimental data reported in PubChem BioAssay (NCI).
The panel holds about 79,000 compounds, 15% with a hit somewhere; the sample as a whole holds those more often. Values without a mark were called inactive. Active and inactive are the calls of the source. Rule as the data show it: active = growth inhibition above about 70%; inactive = the rest.

Assay: NCI Yeast Anticancer Drug Screen. Data for the sgs1 mgt1 strain (AID 161);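 also: 0% = growth of cultures given vehicle only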
Conditions: S. cerevisiae sgs1 mgt1 strain, at 50.0 µM, active compounds read high
Summary of the method: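 This yeast growth screen uses a strain with defined DNA-repair lesions; compound-treated growth is compared with vehicle-treated growth.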

SMILES | growth inhibition
CCCN(C)C(C)(C)C(=O)c1ccccc1 | -20.2%
Cc1ccc(S(=O)(=O)OC2CN3CCC2CC3)cc1 (stereo not given) | 42.7%
O=C(Nc1ccccc1F)C(Cl)(Cl)Cl | 9.3%
NC1CC(O)C(O)CC1c1ccc2c(c1)OCO2 (stereo not given) | -15.9%
COc1ccc2c(c1)[C@@]13CCCC[C@H]1[C@@H](C2)N(C)CC3=O | -14.3%
COC1OCC(N=[N+]=[N-])C(OC)C1O (stereo not given) | -3.1%
O=C([CH-]C(=O)c1ccccc1)c1ccccc1.[CH2-]C.[CH2-]C.[Tl+3] | 37.2%
CC1OC(O[C@@H]2C=C3CC[C@@H]4[C@H](CC[C@]5(C)[C@@H](c6ccc(=O)oc6)CC[C@]45O)[C@@]3(C)CC2)C(O)C(OC2OC(CO)C(O)C(O)C2O)C1O (stereo not given in full) | -1.6%
CC1(C)OC2OCCC(N=[N+]=[N-])C2O1 (stereo not given) | -0.95%
CC(C)=CCC/C(C)=N\N=C(N)N | -13.2%
C[C@]12CC[C@@H]3C4=CC(=O)CC[C@@H]4CC[C@H]3[C@@H]1CC[C@@H]2O | 5.2%
CN1CCc2cc3c(cc2[C@H]1[C@@H]1OC(=O)c2c1ccc1c2OCO1)OCO3 | -26%
COc1cc(C=C2C(=O)NC(=S)NC2=O)cc(OC)c1OC | 3.35%
Nc1nc(N)c2[nH]c(N)nc2n1 | -8.9%
C[C@]12CC[C@@H](O)C[C@H]1[C@@H](O)C[C@@H]1[C@@H]2CC[C@]2(C)C(=O)CC[C@@H]12 | 3.05%
C=[CH][Sn]([CH]=C)([c]1ccccc1)[c]1ccccc1 | -14.2%
CNC(=O)c1[nH]cnc1/N=N/N(C)N | 90.5% (active)
NC(Cc1ccccc1)c1nn[nH]n1 (stereo not given) | -35.6%
CC(C)OP(=O)(OCCCO)C(Cl)Cl (stereo not given) | 1.1%
C[C@]12CC[C@H]3[C@@H](CC[C@H]4N(CCCl)CCC[C@]34C)[C@@H]1CC[C@@H]2O | 46.5%

SMILES | growth inhibition
O=P(O)(O)c1ccccc1 | 8.85%
N#C[CH2][Sn]([c]1ccccc1)([c]1ccccc1)[c]1ccccc1 | 99% (active)
CCC1(CCNC(=O)CCl)C(=O)NC(=O)NC1=O | 6.8%
O=c1c2ccccc2nc(-c2ccccc2Cl)n1-c1nnc(C(F)(F)F)s1 | 18.3%
C/C(=N\N=C(N)N)C(CN(C)C)C(c1ccccc1)c1c(O)c2ccccc2oc1=O (stereo not given) | -4.45%
C1=CC2C=CC(C=C1)[PH+]2c1ccccc1.[C-]#[O+].[C-]#[O+].[C-]#[O+].[C-]#[O+].[C-]#[O+].[Cr] (stereo not given) | -9.25%
O=C(O)C(Cl)Cl | 4.45%
C[n+]1ccc2ccccc2c1-c1c2ccccc2cc[n+]1C | -2.55%
O=[N+]([O-])c1ccc2sc3ccccc3c2c1 | 26.3%
COc1c(O)cc2c(c1OC)-c1ccc(SC)c(=O)cc1C(NC(C)=O)CC2 (stereo not given) | 4.95%
O=P(O)(NCCCl)NCCCl | -22.7%
CC(=O)O[C@H]1C(=O)[C@@]2(C)[C@H]([C@H](OC(=O)c3ccccc3)[C@@]3(O)C[C@H](O)C(C)=C1C3(C)C)[C@]1(OC(C)=O)CO[C@@H]1C[C@@H]2O | 6%
C1CN([PH+](N2CC2)N2CC2)CCO1.C1CN([PH+](N2CC2)N2CC2)CCO1.[Cl][Pt][Cl] | 10%
CC(=O)Nc1cc([As](=O)(O)O)ccc1O | 31.8%
COC(=O)C1=C(O)C(C(=O)OC)C2/C(=[N+](/[O-])O)c3c(cc([N+](=O)[O-])cc3[N+](=O)[O-])C1C2[N+](=O)[O-] (stereo not given) | 87.8% (active)
c1cc2c(cc1NC1=NCCO1)CCC2 | 2.75%
O=[N+]([O-])c1ccc(P2(=O)Nc3ccccc3N2)cc1 | -8.6%
Oc1cccc(-c2ccccc2)c1 | 20.3%
O=[Se](=O)(O)O | -8.4%
ClCCN(CCCl)c1ncnc2c1ncn2Cc1ccccc1 | 15.6%
